Source: PubChem BioAssay (Tox21)
“And” between values parts separate entries of the source, which are not always exact repeats. Equal values may be shown once. A number with no mark means an inactive call. Results filed as inconclusive are left out. Where a call stands in place of a potency, no number is given. The source made the active and inactive calls. Unless noted, calls come from the whole dose curve; as a rule, active = well fitted curve in the direction sought with a large enough effect in the repeat runs; inconclusive = weak or mixed curves; inactive = no such curve, though single readings can be large; an effect the other way counts as inactive or inconclusive.

What was measured:
[1] = A CellTox Green Cytotoxicity Assay to monitor cytotoxicity in HepG2 cells - 8 hour (AID 1224890); note: nearly all actives have a fitted effect of over 45% in size
Method in brief: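 Real-time, homogeneous cytotoxicity readout: dead-cell DNA staining by CellTox Green in HepG2 monolayers, fluorescence measured at timed intervals up to 40 h of continuous compound exposure.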

[2] = qHTS assay to identify small molecule antagonists of the estrogen receptor alpha (ER-alpha) signaling pathway using the BG1 cell line in the presence of 0.1 nM 17-beta-estradiol - cell viability counter screen (AID 1259241); note: nearly all actives have a fitted effect of over 40% in size
Method in brief: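 Cytotoxicity counter-screen: live-cell protease activity measured by fluorescence (30 min reagent step) in the same wells. Cells were VM7Luc4E2 with endogenous ER-alpha and ERE-driven luciferase, treated 22 hr at 37C alongside 0.1 nM 17beta-estradiol final.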

[3] = qHTS assay to identify small molecule antagonists of the androgen receptor (AR) signaling pathway using the MDA cell line in the presence of 0.5 nM R1881 - cell viability counter screen (AID 1259242); note: nearly all actives have a fitted effect of over 45% in size
Method in brief: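 Cytotoxicity toward MDA-kb2 cells is measured by CellTiter-Fluor live-cell protease fluorescence after 16 hr compound exposure at 37C in the presence of 0.5 nM R1881 stimulator.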

[4] = qHTS assay to identify small molecule phospholipidosis (PLD) inducers (AID 1259344; active = well fitted curve in the direction sought with a large enough effect; an effect the other way counts as inactive or inconclusive)
Method in brief: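 HepG2 cells, 900/well, treated with compound plus LipidTOX Red for 24 h at 37 C; amiodarone positive and DMSO negative controls. Fixed with paraformaldehyde/Hoechst, then high-content imaging scored LipidTOX pit count and integrated intensity per well and per cell.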

[5] = qHTS assay to identify small molecule HDAC inhibitors (AID 1259364); note: top concentration of the series differs between compounds; nearly all actives have a fitted effect of over 45% in size
Method in brief: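 Homogeneous cell-based luminescent assay of endogenous class I/II HDAC activity; HCT-116 cells, 2 h compound exposure, 30 min HDAC-Glo development at RT.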

[6] = qHTS assay to identify small molecule HDAC inhibitors - cell viability counter screen (AID 1259365); note: series mostly up to about 92 µM; nearly all actives have a fitted effect of over 50% in size
Method in brief: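 CellTiter-Glo luminescence (30 min, room temperature) reported viability after a 2 h compound exposure at 37 C. Cells: wild-type HCT-116, 1,500 per well, seeded the night before.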

[7] = qHTS assay to identify small molecule agonists of the sonic hedgehog signaling (Shh) pathway - cell viability counter screen (AID 1259366); note: nearly all actives have a fitted effect of over 50% in size; note: potency is the fitted concentration of half-maximal effect
Method in brief: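 Cytotoxicity counter screen: CellTiter-Fluor reagent added after 23 h compound exposure, then 1 h at 37C and fluorescence read. Cells were 3T3 Gli1-Luc, seeded 2,000 per well and dosed 4 h post-plating.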

[8] = qHTS assay to identify small molecule antagonists of the sonic hedgehog signaling (Shh) pathway - cell viability counter screen (AID 1259367); note: nearly all actives have a fitted effect of over 55% in size; note: potency is the fitted concentration of half-maximal effect
Method in brief: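 NIH/3T3-derived Gli1-Luc reporter cells, 2,000/well, plated 4 hr before compound addition, then stimulated with conditioned medium for 24 hr at 37C. Viability measured in the same wells by CellTiter-Fluor fluorescence, reagent added at 23 hr for 1 hr.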

[9] = target: Estrogen receptor (Homo sapiens) (UniProt P03372); experiment: qHTS assay to identify small molecule antagonists of the estrogen receptor alpha (ER-alpha) signaling pathway using the BG1 cell line in the presence of 0.1 nM 17-beta-estradiol (AID 1259244); note: nearly all actives have a fitted effect of over 50% in size
Method in brief: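 After 5 days in hormone-depleted medium (charcoal-stripped serum, no phenol red), VM7Luc4E2 cells were seeded, incubated 24 h, then co-treated with compound and 0.1 nM (final) estradiol for 22 h before luminescence detection.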

[10] = target: Androgen receptor (Homo sapiens) (UniProt P10275); experiment: qHTS assay to identify small molecule antagonists of the androgen receptor (AR) signaling pathway using the MDA cell line in the presence of 0.5 nM R1881 (AID 1259243); note: nearly all actives have a fitted effect of over 50% in size
Method in brief: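 Steps: seed MDA-kb2 cells, incubate 5 hr at 37C; pin-transfer compounds in DMSO; add R1881 to 0.5 nM final; incubate 16 hr; add ONE-Glo, wait 30 min at room temperature; read luminescence.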

Sequence of Estrogen receptor (Homo sapiens) (P03372 whole entry, looked up): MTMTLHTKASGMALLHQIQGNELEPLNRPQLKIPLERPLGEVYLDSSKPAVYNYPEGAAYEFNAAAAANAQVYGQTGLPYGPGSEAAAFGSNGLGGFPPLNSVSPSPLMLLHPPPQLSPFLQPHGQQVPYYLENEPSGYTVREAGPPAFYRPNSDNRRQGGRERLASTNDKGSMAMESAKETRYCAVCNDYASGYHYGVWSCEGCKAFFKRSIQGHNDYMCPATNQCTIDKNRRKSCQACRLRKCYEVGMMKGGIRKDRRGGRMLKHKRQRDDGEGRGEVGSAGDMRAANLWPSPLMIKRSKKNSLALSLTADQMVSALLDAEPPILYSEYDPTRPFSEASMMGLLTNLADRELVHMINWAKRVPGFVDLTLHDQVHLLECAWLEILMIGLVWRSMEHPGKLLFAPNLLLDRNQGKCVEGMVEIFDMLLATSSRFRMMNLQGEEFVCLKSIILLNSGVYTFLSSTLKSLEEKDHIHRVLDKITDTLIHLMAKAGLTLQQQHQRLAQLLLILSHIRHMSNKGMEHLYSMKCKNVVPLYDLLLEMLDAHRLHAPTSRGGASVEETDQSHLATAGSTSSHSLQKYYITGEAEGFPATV
Sequence of Androgen receptor (Homo sapiens) (P10275 whole entry, looked up): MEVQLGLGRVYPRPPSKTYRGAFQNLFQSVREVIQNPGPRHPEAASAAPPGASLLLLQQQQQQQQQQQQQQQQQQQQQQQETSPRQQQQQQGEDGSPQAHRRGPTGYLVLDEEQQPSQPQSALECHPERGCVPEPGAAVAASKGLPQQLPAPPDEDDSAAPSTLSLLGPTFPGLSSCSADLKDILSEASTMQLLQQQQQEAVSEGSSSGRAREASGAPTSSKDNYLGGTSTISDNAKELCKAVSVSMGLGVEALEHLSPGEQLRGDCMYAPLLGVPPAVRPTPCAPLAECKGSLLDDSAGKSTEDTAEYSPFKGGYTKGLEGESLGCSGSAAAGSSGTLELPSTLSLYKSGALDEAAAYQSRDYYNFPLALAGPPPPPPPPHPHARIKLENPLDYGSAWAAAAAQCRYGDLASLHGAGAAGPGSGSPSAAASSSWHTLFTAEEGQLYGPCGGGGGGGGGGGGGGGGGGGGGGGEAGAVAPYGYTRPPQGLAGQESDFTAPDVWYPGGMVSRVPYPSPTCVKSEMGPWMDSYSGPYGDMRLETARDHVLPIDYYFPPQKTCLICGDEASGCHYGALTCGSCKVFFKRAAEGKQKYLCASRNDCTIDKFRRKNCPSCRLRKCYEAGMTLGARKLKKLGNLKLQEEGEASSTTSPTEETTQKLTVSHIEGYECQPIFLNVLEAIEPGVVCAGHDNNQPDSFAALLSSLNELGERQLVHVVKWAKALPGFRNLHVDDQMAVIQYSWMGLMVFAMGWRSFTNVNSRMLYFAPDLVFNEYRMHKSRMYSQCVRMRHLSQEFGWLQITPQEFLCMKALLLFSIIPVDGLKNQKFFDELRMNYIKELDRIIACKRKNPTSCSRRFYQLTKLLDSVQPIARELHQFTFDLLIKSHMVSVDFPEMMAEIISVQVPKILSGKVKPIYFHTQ

CCN(Cc1ccncc1)C(=O)C(CO)c1ccccc1 (centres undefined)
Potency [1]: inactive | outcome [2]: inactive | Potency [3]: inactive | Potency [4]: inactive | Potency [5]: inactive | outcome [6]: inactive | Potency [7]: inactive | Potency [8]: inactive

CN(C(=O)c1c(O)c2ccccc2n(C)c1=O)c1ccccc1
Potency [1]: inactive | outcome [2]: inactive | Potency [3]: inactive | Potency [4]: inactive | Potency [5]: inactive | outcome [6]: inactive | Potency [7]: inactive | Potency [8]: inactive

O=C(O)CN(CCOCCOCCN(CC(=O)O)CC(=O)O)CC(=O)O
cytotoxicity increase [1]: -22.5% [at 0.29 µM] | activity change, negative = cytotoxicity [2]: -0.0206% [at 0.349 µM] | viability change, negative = cytotoxic [3]: 4.56% [at 0.349 µM] | Potency [4]: inactive | activity change, negative = inhibition [5]: -0.631% [at 0.349 µM] | activity change, negative = cytotoxicity [6]: 5.24% [at 0.349 µM] | viability change, negative = cytotoxic [7]: -0.116% [at 0.349 µM] | viability change, negative = cytotoxic [8]: 0.536% [at 0.349 µM]

FC(F)OC(Cl)C(F)(F)F (centres undefined)
Potency [1]: inactive | outcome [2]: inactive | Potency [3]: inactive | Potency [4]: inactive | Potency [5]: inactive | Potency [7]: inactive | Potency [8]: inactive

NCCc1cnc[nH]1
Potency [1]: inactive | outcome [2]: inactive | Potency [3]: inactive | Potency [4]: inactive | Potency [5]: inactive | outcome [6]: inactive | Potency [7]: inactive | Potency [8]: inactive

CCc1nccnc1CC
cytotoxicity increase [1]: 4% [at 15.8 µM] | activity change, negative = cytotoxicity [2]: -0.0848% [at 19 µM] | viability change, negative = cytotoxic [3]: 6.4% [at 19 µM] | activity change, negative = inhibition [9]: 2.66% [at 19 µM] | activity change, negative = cytotoxicity [6]: 0.191% [at 19 µM] | viability change, negative = cytotoxic [7]: 3.6% [at 19 µM] | Potency [8]: inactive

Cc1[nH]c(=O)c(C#N)cc1-c1ccc2nccn2c1
Potency [1]: inactive | outcome [2]: inactive | Potency [3]: inactive | Potency [4]: inactive | outcome [6]: inactive | Potency [8]: inactive

CO/N=C(/C(=O)N[C@@H]1C(=O)N2C(C(=O)OCOC(=O)C(C)(C)C)=C(C)CS[C@H]12)c1csc(N)n1
Potency [1]: inactive | outcome [2]: inactive | Potency [3]: inactive | Potency [4]: inactive | Potency [5]: inactive | outcome [6]: inactive | Potency [7]: inactive | Potency [8]: inactive

O=C(CCCN1CCN(c2ccccn2)CC1)c1ccc(F)cc1
Potency [1]: inactive | outcome [2]: inactive | Potency [3]: inactive | Potency [4]: inactive | outcome [6]: inactive | Potency [7]: inactive | Potency [8]: inactive

CC(C)(C)c1ccc(O)c(O)c1
Potency [1]: inactive | outcome [2]: inactive | Potency [3]: inactive | Potency [4]: inactive | Potency [5]: inactive | outcome [6]: inactive | Potency [7]: 27.3 µM (active) | Potency [8]: 50.2 µM (active) and 24.3 µM (active)

COCCCOCCCOC
Potency [1]: inactive | outcome [2]: inactive | Potency [3]: inactive | outcome [9]: inactive | Potency [5]: inactive | Potency [8]: inactive

Cc1sccc1Br
Potency [1]: inactive | outcome [2]: inactive | Potency [3]: inactive | outcome [9]: inactive | outcome [6]: inactive | Potency [7]: inactive | Potency [8]: inactive

COc1nc(N)nc2c1ncn2[C@@H]1O[C@H](CO)[C@@H](O)[C@@H]1O
Potency [1]: inactive | outcome [2]: inactive | Potency [3]: inactive | Potency [4]: inactive | outcome [6]: inactive | Potency [8]: inactive

CC(C)OC(=O)c1ccccc1
Potency [1]: inactive | outcome [2]: inactive | Potency [3]: inactive | outcome [9]: inactive | Potency [5]: inactive | Potency [7]: inactive | Potency [8]: inactive

CN1C(=O)N(C)C(O)C1O (centres undefined)
Potency [1]: inactive | outcome [2]: inactive | Potency [3]: inactive | outcome [9]: inactive | outcome [6]: inactive | Potency [7]: inactive | Potency [8]: inactive

Oc1ccc(C2CNCCc3c2cc(O)c(O)c3Cl)cc1 (centres undefined)
Potency [1]: inactive | outcome [2]: inactive | Potency [3]: inactive | Potency [4]: inactive | Potency [5]: inactive | outcome [6]: inactive | Potency [8]: inactive

CC(=O)OCC(=O)[C@@]1(O)CCC2C3CCC4=CC(=O)CC[C@]4(C)C3[C@@H](O)C[C@@]21C (some centres undefined)
Potency [1]: inactive | outcome [2]: inactive | Potency [3]: inactive | Potency [4]: inactive | Potency [5]: inactive | outcome [6]: inactive | Potency [7]: inactive | Potency [8]: inactive

CC(=O)N(CC(O)CO)c1c(I)c(C(=O)NCCO)c(I)c(C(=O)NCC(O)CO)c1I (centres undefined)
Potency [1]: inactive | outcome [2]: inactive | Potency [3]: inactive | Potency [4]: inactive | Potency [5]: inactive | outcome [6]: inactive | Potency [7]: inactive | Potency [8]: inactive

COc1ccc2c(c1)c(CC(=O)OCC(=O)O)c(C)n2C(=O)c1ccc(Cl)cc1
Potency [1]: inactive | Potency [3]: inactive | Potency [10]: inactive | Potency [4]: inactive | Potency [5]: inactive | outcome [6]: inactive | Potency [7]: inactive | Potency [8]: inactive

COC(=O)CC(C)=O
Potency [1]: inactive | outcome [2]: inactive | Potency [3]: inactive | Potency [7]: inactive | Potency [8]: inactive
